KB-3-1 cytotox: qHTS assay for MDR1-selective chemotherapeutics: Primary screen using the parental adenocarcinoma cell KB-3-1 | KB-3-1 viability, CellTiter-Glo ATP luminescence, 72 h | Potency, µM (highest dose often 46.1 µM), hits mostly cytotoxic | hit rate 1.4% among 400,000 | AID 1347075, 2019; note: % is set by controls: 0 for no effect and ±100 for the full control effect; nearly all actives have a fitted effect of over 60% in size
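Luminescent ATP read-out (CellTiter-Glo) measures survival of drug-naive KB-3-1 cells after 72 h compound exposure at 37 °C. Titration series was screened from lowest to highest concentration, with DMSO vehicle plates as background controls.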
SW480 rerep: A quantitative high throughput screen for small molecules that induce DNA re-replication in SW480 colon adenocarcinoma cells; SW480 DNA re-replication, Hoechst DNA content imaging, 48 h; Potency, µM (series often up to 46.1 µM), without a hit: at the top dose re-replication activation, hits mostly activators; AID 624297, 2012; hit rate 1.8% among 340,000; note: % of control where 0% means no effect; nearly all actives have a fitted effect of over 55% in size
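Hoechst fluorescence of nuclei (405 nm excitation, 500-530 nm emission) measured by plate-scanning imager after 48 hr compound exposure at 37 C; re-replication scored as increased number of nuclei with elevated intensity.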
HT1080 IDH1KD tx: qHTS for induction of synthetic lethality in tumor cells producing 2HG: qHTS for the HT-1080-IDH1KD cell line; AID 686971, 2013; hit rate 2% among 360,000; Potency, µM (top dose mostly 46.1 µM), for the others: at the top dose activity, negative = toxicity, actives largely listed as cytotoxic; HT-1080 IDH1 knockdown viability, ATP luminescence, 48 h;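 note: 0% = DMSO wells and -100% = cell-free medium wells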
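Knockdown cells (IDH1KD HT-1080) received compounds 2 h after plating at 750 cells/well and were kept 48 h at 37 °C in 5% FBS RPMI. A CellTiter-Glo luminescence read gave % activity for curve fitting.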
MCF10A rerep: A quantitative high throughput screen for small molecules that induce DNA re-replication in MCF 10a normal breast cells. MCF 10A DNA re-replication, Hoechst nuclear intensity, 48 h. Potency, µM (titrated, usually from 46.1 µM), inactives show at the top dose activity, positive = re-replication, hits mostly activators. hit rate 2.9% among 350,000; note: % of control where 0% means no effect; nearly all actives have a fitted effect of over 50% in size
KB-V1 MDR tox: qHTS assay for MDR1-selective chemotherapeutics: Primary screen using the drug-selected MDR subline cells KB-V1 | hit rate 3.4% among 400,000 | Potency, µM (top dose mostly 46.1 µM), most hits filed as cytotoxic | KB-V1 MDR cells viability, CellTiter-Glo, 72 h; note: % is set by controls: 0 for no effect and ±100 for the full control effect; nearly all actives have a fitted effect of over 60% in size
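Readout: CellTiter-Glo luminescence, 10 min after addition. Cells: KB-V1 MDR subline, 72 h at 37 degrees C with compound. Analysis: corrected, normalized data fitted to concentration-effect curves.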
HT1080NT lethal: qHTS for induction of synthetic lethality in tumor cells producing 2HG: qHTS for the HT-1080-NT fibrosarcoma cell line. HT-1080-NT fibrosarcoma viability, CellTiter-Glo ATP luminescence, 48 h. Potency, µM (series often up to 46.1 µM), for inactives: at the highest dose activity, negative = less viability, hits mostly cytotoxic. AID 686970, 2013. hit rate 1.6% among 360,000;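 note: NT is the 2HG producing partner of a matched IDH1 knockdown line; 0% = DMSO-treated cells and -100% = media-only wells without cells; nearly all actives have a fitted effect of over 55% in size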
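HT-1080-NT fibrosarcoma cells (2HG-overproducing), 750 cells/well in RPMI with 5% FBS, dosed after 2 h and incubated 48 h at 37C. CellTiter-Glo luminescence normalized to DMSO and no-cell wells; concentration-response curves fitted and classed.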
Starred values were filed as active, the others as inactive; i = inactive; ? = inconclusive; nt = not tested or not shown; ! = not active in a repeat; [ ] = another dose, or the depositor's remark. Sampled rows, rich in hits. Any-hit rate of the full collection: about 7.9%. Calls come from the whole dose curve; as a rule, active = well fitted curve in the direction sought with a large enough effect; inconclusive = small, poorly fitted or top-dose-only effect, or another doubt; inactive = no such curve, though single readings can be large; an effect the other way counts as inactive or inconclusive. Potency is the fitted concentration of half-maximal effect.

SMILES	KB-3-1 cytotox	SW480 rerep	HT1080 IDH1KD tx	MCF10A rerep	KB-V1 MDR tox	HT1080NT lethal
O=C(CCCSc1nc(-c2ccco2)cc(C(F)(F)F)n1)Nc1ccc2c(c1)OCO2	i	2%	-24%	-2%	i	-23%
CCCCc1nn2c(=O)cc(COC(=O)c3ccccc3NC(=O)c3cccc(C)c3)nc2s1	i	nt	nt	nt	i	nt
COC(=O)c1c(NC(=O)c2ccccc2)sc(C(=O)c2ccccc2)c1C	?	2%	?	6.5µM*	?	?
O=C(c1ccccc1)N(Cc1ccc(F)cc1)Cc1nc2ccccc2c(=O)[nH]1	i	4.1µM*	6.3µM*	?	i	7.1µM*
Cc1ccc2nc(SCC(=O)N3CCC(C)CC3)nc(=O)n2c1	i	-11%	2%	-6%	18µM*	2%
COc1ccc(C)cc1NC(=O)CSc1nnc(COc2ccc(C)cc2)n1Cc1ccco1	i	?	-28%	9%	9.2µM*	?
CC1=CC(C)(C)NC(=S)N1c1ccc2ccccc2c1	i	7%	7.1µM*!	5%	i	5.6µM*
Cc1ccc(Cn2c(=N)c(C(=O)NCCN3CCOCC3)cc3c(=O)n4ccccc4nc32)cc1	i	?	-1%	0.58µM*	i	7%
CCC(Oc1ccccc1)C(=O)Nc1ccccc1C(=O)N1CCN(C)CC1 (centres undefined)	i	0%	0%	-3%	i	6%
COc1ccc(NC(=O)C2CCC(N3C(=O)C4C5C=CC(C5)C4C3=O)CC2)cc1 (centres undefined)	i	1%	-11%	-3%	i	-14%
CCOc1ccc2cc(/C=C/C(=O)c3ccco3)c(Cl)nc2c1	?	16µM*	9%	5.8µM*	?	-18%
CCOC(=O)c1cc(S(=O)(=O)N2CCN(c3cc(C)ccc3C)CC2)[nH]n1	i	nt	nt	nt	i	nt
CCCCN(C)C(=O)c1sc(=O)n(Cc2ccccc2C#N)c1C	i	nt	2%	nt	?	10%
CN(C)CCNc1ncnc2c1cnn2-c1ccc(Cl)cc1	?	?	?	-4%	?	21µM*
CCOC(=O)c1cc(-c2ccccc2)sc1NC(=O)C(C)Sc1nnc(N)s1 (centres undefined)	?	?	0%	?	2.1µM*	-2%
O=C(CNC(=O)c1ccc(F)cc1)N/N=C/c1cc(Br)ccc1OC(=O)/C=C/c1ccco1	?	?	?	?	i	?
O=C(Nc1nc(-c2ccc(F)c(F)c2)cs1)c1ccc(OCC2CCCO2)cc1 (centres undefined)	?	1%	?	-3%	?	?
COc1ccccc1N1C(=O)c2cccc3c(C(=O)O)ccc(c23)C1=O	i	-10%	13%	2%	i	3%
CCOc1ccc(CCNC(=O)CN2C(=O)COc3ccc(S(=O)(=O)N4CCCCCC4)cc32)cc1	i	nt	nt	nt	9.2µM*	nt
CCC(Sc1nc2ccc(C)cc2[nH]1)C(=O)O (centres undefined)	i	8%	0%	-7%	i	-2%
CCNC(=S)/N=C(\N)Nc1nc(C)c2cc(C)ccc2n1	?	6%	1%	6%	9.2µM*	-4%
Cc1cc(F)ccc1S(=O)(=O)Nc1ccccc1C(=O)Nc1ccccc1-c1nc2ccccc2[nH]1	?	?	?	3.7µM*	18µM*	?
C=CC[C@H](CC(=O)N(CCO)Cc1ccccc1)C(=O)N[C@H](COC(=O)[C@@H](CC=C)Cc1ccc(F)cc1)Cc1c[nH]c2ccccc12	?	?	21µM*	?	?	?
CC(C)(C)c1csc(N/N=C/c2cccnc2)n1	?	-9%	-16%	14%	?	0%
O=S(=O)(Nc1cccc(-c2ccc3nncn3n2)c1)c1cccc(F)c1	i	-2%	0%	9%	i	-5%
CCc1nnc(NC(=O)CCN(c2cc(C)cc(C)c2)S(=O)(=O)c2ccc(Cl)cc2)s1	?	26%	-8%	?	2.6µM*	1%

Assay outcomes from PubChem BioAssay.
